High-throughput results as filed in PubChem.
Vaccinia mCherry – qHTS for Stage-Specific Inhibitors of Vaccinia Orthopoxvirus: mCherry Reporter Primary qHTS | Vaccinia virus mCherry reporter infection, fluorescence | AID 720579, 2013 | hit rate 0.63% among 310,000 | Potency, µM (titrated, usually from 36.5 µM), for the others: at the top dose activity change, negative = inhibition, most hits filed as inhibitors; calls by dose curve; tested in A549 cells; note: potency is the fitted concentration of half-maximal effect; nearly all actives have a fitted effect of over 35% in size
Vaccinia Venus – qHTS for Stage-Specific Inhibitors of Vaccinia Orthopoxvirus: Venus Reporter Primary qHTS; AID 720580, 2013; hit rate 0.46% among 330,000; Vaccinia virus Venus reporter expression, fluorescence; Potency, µM (titrated, usually from 36.5 µM), without a hit: at the highest dose activity change, negative = inhibition, actives largely listed as inhibitors; calls by dose curve; tested in A549 cells; note: potency is the fitted concentration of half-maximal effect; nearly all actives have a fitted effect of over 30% in size
HCMV inh – qHTS Assay for inhibitors of the human cytomegalovirus (HCMV). HFF cells, HCMV-luciferase reporter, 72 h; active compounds read low. AID 1259415, 2018. hit rate 4.5% among 410,000. activity change, negative = inhibition, % at 57.5 µM; in the data active = activity change below about -60%; inconclusive = no clear call, values can overlap the other calls; inactive = above about -39%
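After 16 h attachment at 37C, HFF cells received test compound and HCMV-luciferase (1 PFU/cell); reporter luminescence read 72 h later, data normalized against buffer-only and known inhibitor Salinomycin.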
FMDV inh – High Throughput Screening for Foot and Mouth Disease Virus Antivirals. Potency, µM (highest dose often 57.9 µM), without a hit: top-dose activity change, negative = inhibition, actives largely listed as inhibitors. hit rate 1.2% among 410,000. FMDV antiviral cell-based qHTS; calls by dose curve; tested in HEK293T cells; note: read-out not given here; potency is the fitted concentration of half-maximal effect; nearly all actives have a fitted effect of over 45% in size
Lassa entry inh – qHTS for Inhibitors of binding or entry into cells for Lassa Virus; hit rate 1.2% among 300,000; Potency, µM (doses to about 37.9 µM), for inactives: at the top dose activity change, negative = inhibition, hits mostly inhibitors; AID 540256, 2011; Lassa virus pseudotype entry inhibition, cell reporter; calls by dose curve; tested in HEK293 cells; note: potency is the fitted concentration of half-maximal effect; nearly all actives have a fitted effect of over 50% in size
Marburg entry inh – qHTS for inhibitors of binding or entry into cells for Marburg Virus | Marburg virus pseudotyped entry inhibition, cell reporter | hit rate 1.8% among 300,000 | Potency, µM (series often up to 37.8 µM), without a hit: top-dose activity change, negative = inhibition, actives largely listed as inhibitors; calls by dose curve; tested in HEK293 cells; note: potency is the fitted concentration of half-maximal effect
* marks the source's active call; other numbers are inactive results; i = inactive; u = inconclusive; x = not tested or not shown; ! = a repeat was not active; [ ] = another dose, or the depositor's remark. Shown are actives, neighbours in structure and some others; about 6.5% of the full set was active somewhere. % is set by controls: 0 for no effect and ±100 for the full control effect.

SMILES	Vaccinia mCherry	Vaccinia Venus	HCMV inh	FMDV inh	Lassa entry inh	Marburg entry inh
COc1ccccc1NC(=O)Cn1c(=O)n(CCc2ccccc2)c(=O)c2c3c(sc21)CN(C(C)=O)CC3	-19.1%	-7.4%	-91.6*	u	x	u
CCOc1ccc(C(=O)CSc2nnc3cc(C)c4ccccc4n23)cc1	-7.3%	2.7%	-0.4	-12.2%	24.5%[46.1 µM]	26.8%[46.1 µM]
COc1cccc(CN(C)C(=O)CNC(=O)c2sc3ccccc3c2Cl)c1OC	-12.9%	-26.5%	-35.2	39.8µM*	u	-8.7%
CC1(c2ccc3noc(-c4ccccc4)c3c2)OCCO1	x	-18.1%	-16.0	15.8µM*	u	-14.7%
COc1ccc(C2C(=O)N(C3CCC(C)CC3)CC(=O)N2Cc2ccc(C)cc2)cc1OC (stereo unspecified)	-8.9%	-9.9%	-64.7*	-7.7%	-26.2%[46.1 µM]	x
COc1ccccc1N(C(=O)c1snc(C(N)=O)c1N)C(C(=O)NCc1ccccc1)c1ccc(C)o1 (stereo unspecified)	-0.9%	-7.3%	-21.1	9.6%	u	-25.3%[46.1 µM]
C=NCc1cc2c(OC[C@@H](O)CNC(C)(C)C)cccc2[nH]1	-14.9%	-4.4%	x	-11.9%	x	x
CCOc1ccc(C(=O)N2CCn3c2nc2ccccc23)cc1	9.7%	4.0%	u	20.9%	u	u
COc1ccc(O)c(/C=N/NC(=O)c2ccc(CSc3nc(C)cc(C)n3)cc2)c1	8.91µM*	u	-89.6*	u	u	u
COc1ccc(/C=C2\CCCC3C2=NN(C(=O)c2ccco2)C3c2ccc(OC)c(OC)c2)cc1OC (stereo unspecified)	x	u	43.2	-1.5%	u	u
O=c1cc(C(F)(F)F)[nH]c2ccc(OC(F)(F)F)cc12	u	u	-94.6*	u	u	u
Cc1cc(NC(=O)CCCN2C(=O)/C(=C\c3cccs3)SC2=S)no1	-14.2%	9.5%	-34.3	-12.7%	17.2%	u
CN(C)C(=O)c1cccc(-c2ccc3nncn3c2)c1	-0.3%	-2.5%	-13.4	0.3%	x	x
CC(=O)N1CCc2c(sc(NC(=O)CSc3ccccc3)c2-c2nc3ccccc3s2)C1	-1.2%[7.34 µM]	-2.6%[7.34 µM]	-97.0*	-10.1%	-18.3%[46.1 µM]	x
c1ccc2c(c1)OCC(CNc1ncnc3sccc13)O2 (stereo unspecified)	u	-21.0%	-63.3*	u	-31.0%	u
CN(C)Cc1cc(OCc2ccccc2)cc(CN(C)C)c1O	-12.8%	-9.9%	7.3	-1.8%	x	x
CCOc1ccc(-c2noc(CSc3nnc(Cc4ccccc4)n3-c3cccc(C)c3)n2)cc1	-22.1%	-26.8%	-25.0	u	u	u
C#CCN(C[C@@H]1[C@@H](OC(=O)NCCCCCC)[C@@H](OC(=O)NCCCCCC)Cn2c(=O)ccc(=O)n21)S(=O)(=O)c1ccc(C)cc1	u	5.62µM*	-103.6*	12.6µM*	x	x
CCc1c(N)nc(N)nc1Nc1ccc(C)c(C)c1	u	-20.9%	-33.0	u	1.8%[46.1 µM]	u
C=Cc1cc(OC)c2c(c1)c(=O)oc1c2cc(OC)c2c(O)ccc(C3OC(C)C(O)C(C)(O)C3O)c21 (stereo unspecified)	u	1µM*	-97.8*	u	0.398µM*	u
O=[N+]([O-])c1ccc(/C=N/Nc2nc(N3CCCCC3)nc(N3CCCCC3)n2)o1	x	x	-30.1	-29.0%	u	20.6µM*
O=C1/C(=C/Nc2ccc3c(c2)OCO3)CCc2ccccc21	u	-16.1%	-62.0*	u	1.41µM*	u
O=C(c1ccc(COc2ccc(Cl)cc2)o1)N1CCN(Cc2ccc3c(c2)OCO3)CC1	-21.6%	-18.5%	-32.7	x	u	-21.5%
Cc1ccccc1Nc1c(-c2cccs2)nc2cccc(C)n12	u	-28.7%	5.7	-28.8%	17.1%[46.1 µM]	2.3%[46.1 µM]
C[C@H]1[C@@H](NS(=O)(=O)c2cccc([N+](=O)[O-])c2)CC[C@@]23CCCN2C(=O)CCC[C@@H]13	x	x	10.7	x	x	x
O=C1CCC[C@@H]2C[C@@]3(C[C@@H]4CCN1[C@H]24)Nc1ccccc1NC3=NC1CCCCC1	i	-15.0%	x	x	x	x
CCCCCCc1nc2ccccc2c(=O)n1NC(=O)c1c(O)c2c(n(CC(C)C)c1=O)CCCC2	i	-3.6%	-92.8*	-3.9%	u	-3.2%[46.1 µM]
CN(C)/C=C/C(=O)c1ccc(N2CCN(c3ncc(C(F)(F)F)cc3Cl)CC2)cc1	x	-19.7%	-107.6*	25.1µM*	u	u
CCc1nnc(NC(=O)c2nc(S(=O)(=O)Cc3ccc(C)cc3)ncc2Cl)s1	-8.0%	-12.9%	-100.7*	28.2µM*	u	u
COc1ccc2c(c1)CCC[C@]1(C)O[C@@H]1C(=O)c1ccccc1O2	x	x	-19.5	x	x	x
